Laboratory results: PubChem BioAssay (NCATS)
Records with an inconclusive call do not appear. Where a call stands in place of a potency, no number is given. A number with no mark means an inactive call. Calls of active or inactive are those of the source. Calls come from the whole dose curve; tested in HEK293 reporter line.
Potency is the fitted concentration of half-maximal effect.

Assay: qHTS for Inhibitors of the Functional Ribonucleoprotein Complex (vRNP) of Lassa (LASV) Arenavirus: LASV Primary Screen - GLuc reporter signal (AID 1347082); note: nearly all actives have a fitted effect of over 60% in size
Conditions: LASV minigenome vRNP, Gaussia luciferase reporter; series mostly up to 57.5 µM
In the case of C=C1C[C@@]23CC4C5[C@@]6(C)C[C@H](O)C[C@@]57C2[C@H](O)[C@@H]1[C@H](O)[C@H]3[C@H]7N4C6, the Potency is reported as “inactive”. With CCOC(=O)/C=C/c1ccccc1 the Potency was “inactive”. For O=C1CCC[C@H]2[C@H]3CCCN4CCCC(=CN12)[C@@H]34, the Potency was “inactive”. In the case of COc1cc2c(c(OC)c1OC)-c1c(cc3c(c1OC)OCO3)[C@@H](OC(C)=O)[C@H](C)[C@H](C)C2, the Potency is reported as “inactive”. With C[C@@H](Cc1cc2c(c(C(N)=O)c1)N(CCCO)CC2)NCCOc1ccccc1OCC(F)(F)F the Potency was “inactive”. With CCCCCCCC/C=C/CCCOC(C)=O the Potency was “inactive”. In the case of CC(=O)OC1c2c(ccc3ccc(=O)oc23)OC(C)(C)C1OC(=O)CC(C)C (centres undefined), the Potency is reported as “inactive”. With C=C1C[C@H](O[C@@H]2O[C@H](CO)[C@@H](O)[C@H](O)[C@H]2O)[C@@H]2[C@H](OC(=O)[C@H]2C)[C@H]2[C@H](C)[C@@H](O)C[C@@H]12 the Potency was “inactive”. With N[C@H](C(=O)O)c1ccc(O)c(C(=O)O)c1 the Potency was “inactive”. For C=C1CCC2C(C)(C)[C@@H](O)CC[C@@]2(C)[C@@H]1COc1ccc2ccc(=O)oc2c1 (some centres undefined), the Potency was “inactive”. With COc1ccc(C(=O)OC2CC3CCC(C2)[N+]3(C)[O-])cc1OC (centres undefined) the Potency was “inactive”. With Cc1c(O)c2ccccc2oc1=O the Potency was “inactive”. In the case of CC(=O)OCC1=C(C(=O)O)N2C(=O)[C@@H](NC(=O)Cc3ccccc3)[C@H]2SC1, the Potency is reported as “inactive”. In the case of CCOC(=O)Cc1ccccc1, the Potency is reported as “inactive”. With COC1CC(C)C(OC)c2cc(O)cc(c2O)NC(=O)C(C)=CC=CC(C)C(OC(N)=O)C(C)=CC(C)C1OC (centres undefined) the Potency was “inactive”. With COC(=O)c1ccccc1-n1c(C)nc2ccccc2c1=O the Potency was “inactive”. In the case of C[C@]12CCC3C(CC[C@H]4C[C@H](O)CC[C@]34C)C1C[C@H](O)[C@@H]2O (some centres undefined), the Potency is reported as “inactive”. With O=Cc1ccc(O)cc1O the Potency was “inactive”. With CS[C@H]1SC[C@@H]2C(=O)N(C)[C@H](C(C)C)C(=O)OC[C@H](NC(=O)c3cnc4ccccc4n3)C(=O)N[C@H](C)C(=O)N(C)[C@@H]1C(=O)N(C)[C@H](C(C)C)C(=O)OC[C@H](NC(=O)c1cnc3ccccc3n1)C(=O)N[C@H](C)C(=O)N2C the Potency was 0.0611 µM (active). With COc1cc(C(=O)OC2CC3CCC2(C)C3(C)C)ccc1OC(C)=O (centres undefined) the Potency was “inactive”. For CCCCC[C@H](O)/C=C/[C@H]1OC(O)C[C@H](O)[C@@H]1C/C=C\CC(=O)O (some centres undefined), the activity change, negative = inhibition was -6.19% [at 0.757 µM]. In the case of CC1=C2C(=O)OC(c3ccoc3)C2(C)CCC1 (centres undefined), the Potency is reported as “inactive”. For COc1c2ccc(OCC/C(C)=C/C(=O)C=C(C)C)cc2nc2occc12, the Potency was “inactive”. For c1ccc2nc(-c3ccc4c(c3)OCO4)ccc2c1, the Potency was “inactive”. In the case of COc1cc(OC)c2ccc(=O)oc2c1, the Potency is reported as “inactive”. In the case of CC(=O)O, the Potency is reported as “inactive”. With CC(=O)O[C@@H]1[C@H](OC(=O)CC(C)C)c2c(ccc3ccc(=O)oc23)OC1(C)C the Potency was “inactive”. With Cc1[nH]c(C=C2C(=O)Nc3ccc(S(=O)(=O)Cc4c(Cl)cccc4Cl)cc32)c(C)c1C(=O)N1CCC[C@H]1CN1CCCC1 the Potency was “inactive”. With CC(=O)Oc1ccc2c(C)cc(=O)oc2c1 the Potency was “inactive”. For O=C(/C=C/c1ccc(O)cc1)OC[C@H]1O[C@@H](Oc2c(-c3ccc(O)cc3)oc3cc(O)cc(O)c3c2=O)[C@H](O)[C@@H](O)[C@@H]1O, the Potency was “inactive”. For CC[C@H](C)C(=O)N[C@H]1CCCN1C(=O)/C=C/c1ccccc1, the Potency was “inactive”. For N#CC(=C1Nc2ccccc2S1)c1ccnc(OCc2ccc(CN3CCOCC3)cc2)n1, the Potency was 7.69 µM (active). With COc1cc(C(=O)O[C@@H]2CC3CC[C@]2(C)C3(C)C)ccc1O the Potency was “inactive”. In the case of Cn1c2ccccc2c2c3c(c4c5ccccc5n(CCC#N)c4c21)CNC3=O, the Potency is reported as 8.63 µM (active). In the case of C[C@]12C=CC(=O)C=C1CC[C@@H]1[C@@H]2[C@@H](O)C[C@@]2(C)[C@@H]1CC[C@]2(O)C(=O)CO, the Potency is reported as “inactive”. For C=CCc1c(OC)ccc2ccc(=O)oc12, the Potency was “inactive”. For C=CC(C)(CCC=C(C)C)OC(=O)c1ccccc1 (centres undefined), the Potency was “inactive”. In the case of COc1cc2c(=O)c(-c3ccc(O)cc3)coc2cc1OC1OC(CO)C(O)C(O)C1O (centres undefined), the Potency is reported as “inactive”. In the case of O=c1cc(-c2ccc(O)cc2)oc2c([C@@H]3O[C@H](CO)[C@@H](O)[C@H](O)[C@H]3O)c(O)c([C@@H]3O[C@H](CO)[C@@H](O)[C@H](O)[C@H]3O)c(O)c12, the Potency is reported as “inactive”.
